Assay outcomes as filed in PubChem.
Shown are actives, neighbours in structure and some others; about 18% of the full set was active somewhere.
TDP1 block = TDP1 (human) enzyme inhibition | recombinant TDP1, AlphaScreen DNA substrate cleavage | Potency, µM (series often up to 130 µM), for the others: at the highest dose activity change, negative = inhibition, hits mostly inhibitors | hit rate 0.28% among 350,000 | AID 485290; further: potency means the concentration at half of the fitted maximal effect; on the % scale 0 is the no-effect control and ±100 the full control effect; nearly all actives have a fitted effect of over 40% in size
Target sequence (Q9NUW8 whole entry, looked up): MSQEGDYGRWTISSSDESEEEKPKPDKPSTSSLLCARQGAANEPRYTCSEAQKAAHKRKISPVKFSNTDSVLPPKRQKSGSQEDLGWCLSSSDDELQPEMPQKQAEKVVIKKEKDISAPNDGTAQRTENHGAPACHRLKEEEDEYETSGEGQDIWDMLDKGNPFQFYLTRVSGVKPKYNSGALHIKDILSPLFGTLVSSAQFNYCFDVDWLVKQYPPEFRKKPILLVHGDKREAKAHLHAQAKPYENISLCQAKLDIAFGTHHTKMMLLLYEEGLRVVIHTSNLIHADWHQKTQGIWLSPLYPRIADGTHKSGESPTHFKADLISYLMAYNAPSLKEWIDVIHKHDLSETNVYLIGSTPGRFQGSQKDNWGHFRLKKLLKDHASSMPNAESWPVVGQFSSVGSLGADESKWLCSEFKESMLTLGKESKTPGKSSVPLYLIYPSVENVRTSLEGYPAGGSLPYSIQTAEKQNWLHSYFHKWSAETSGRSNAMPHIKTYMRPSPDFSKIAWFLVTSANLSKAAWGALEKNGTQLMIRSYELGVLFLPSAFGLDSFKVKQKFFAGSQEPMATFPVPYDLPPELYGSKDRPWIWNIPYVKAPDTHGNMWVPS
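Tdp1 1 nM final; 15 min RT w/ cpd; substrate 15 nM, 5 min; beads 10 ug/ml, 10 min; AlphaScreen read. Neg ctrl: no enzyme.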
TGFb inhibitor = inhibitors of TGF-b signaling | HepG2 CAGA-GFP TGF-b/SMAD3 reporter, GFP fluorescence, 18 h; TGF-beta stimulated, 500 pg/mL final | Potency, µM (doses to about 46.1 µM), for inactives: top-dose activity, negative = inhibition, most hits filed as inhibitors | hit rate 1.2% among 410,000 | AID 588855; further: potency means the concentration at half of the fitted maximal effect; on the % scale 0 is the no-effect control and ±100 the full control effect; nearly all actives have a fitted effect of over 65% in size
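HEPG2 CAGA-GFP, 1000 cells/well; 2 h settle, 37 C; cpd via pin tool; TGF-b 500 pg/mL final; 18 h, 37 C; GFP imaging ex488/em500-530; %Activity normalised to -TGF-b and +DMSO controls; CRC fit, curve class.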
IL-1B inflam inh = inflammasome signaling inhibition, IL-1 beta readout. THP-1 LPS/ATP IL-1B secretion, AlphaLISA, 16 h; active compounds read low. activity change, % at 57.5 µM. hit rate 4.7% among 360,000; in the data active means activity change below about -50%; inconclusive means mostly about -30% to -49%; further: on the % scale 0 is the no-effect control and ±100 the full control effect
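Secreted IL-1B measured by AlphaLISA bead assay after 16 h compound exposure of THP-1 cells; compounds (final up to 57.5 uM) added 1 h before LPS (250 ng/mL) and ATP (1.25 mM) stimulation; lower signal means less secretion.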
HepG2 viability = kills HepG2 cells in TGF-b inhibitor counter-screen. HepG2 CAGA-GFP viability, ATP luminescence, 18 h. Potency, µM (top dose mostly 46.1 µM), inactives show at the top dose activity change, negative = cytotoxicity, hits mostly cytotoxic. hit rate 0.76% among 410,000. AID 588856; further: potency means the concentration at half of the fitted maximal effect
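CellTiter-Glo luminescence gave cytotoxicity after 18 hours at 37 degrees C. The cells were HepG2 CAGA-GFP in 1% FBS DMEM, stimulated with 500 pg/mL TGF-beta after compound addition. %Activity was normalised to no-cell wells (complete cell-killing) and DMSO (no toxicity), and curves were fitted and classified.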
TDP1 cell CPT = DT40-hTDP1 cell growth loss with CPT; hit rate 12% among 420,000; AID 686979; chicken DT40 Tdp1-/-;hTDP1 cells + 20 nM CPT, ATP luminescence, 48 h; Potency, µM (series often up to 46.2 µM), inactives show at the highest dose activity change, negative = growth inhibition, hits mostly inhibitors; further: potency means the concentration at half of the fitted maximal effect; on the % scale 0 is the no-effect control and ±100 the full control effect; nearly all actives have a fitted effect of over 55% in size
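Cell growth measured by CellTiter-Glo luminescence after a minimum 48 h, 37 C compound exposure with 20 nM CPT in Tdp1-knockout DT40 cells stably expressing hTDP1, seeded 400/well; qHTS titration format.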
DT40 TDP1 no CPT = qHTS for Inhibitors of human tyrosyl-DNA phosphodiesterase 1 (TDP1): qHTS in cells in absence of CPT | DT40 Tdp1-/- hTDP1 cells, no CPT, ATP luminescence, 48 h | Potency, µM (top dose mostly 46.2 µM), without a hit: top-dose activity change, negative = growth inhibition, actives largely listed as inhibitors | hit rate 15% among 420,000 | AID 686978, 2013; further: potency means the concentration at half of the fitted maximal effect; on the % scale 0 is the no-effect control and ±100 the full control effect; nearly all actives have a fitted effect of over 55% in size
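Readout: luminescence from CellTiter-Glo after 30 min in the dark at RT. Cells: DT40 Tdp1-/- with stable hTDP1, 400/well. Exposure: compounds alone, ≥48 hr, 37 °C.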
Numbers without * were called inactive; ? = inconclusive; . = no result shown; [ ] = another dose, or the depositor's remark. Unless noted, the call rests on the fitted dose curve; in most records, active means well fitted curve in the direction sought with a large enough effect; inconclusive means small, poorly fitted or top-dose-only effect, or another doubt; inactive means no such curve, though single readings can be large; an effect the other way counts as inactive or inconclusive.

SMILES	TDP1 block	TGFb inhibitor	IL-1B inflam inh	HepG2 viability	TDP1 cell CPT	DT40 TDP1 no CPT
CCCNC(=O)c1cc(C2CCCCN2C(=O)c2ccc(OC)cc2)on1 (stereo unspecified)	.	6%	12	9%	-22%	-1%
CC1(C(=O)Nc2ccc3nc[nH]c3c2)CCN1C(=O)c1ccccc1CCc1ccccc1 (stereo unspecified)	.	13%	-16	-18%	?	?
O=c1c2ccccc2on1-c1ccccc1	.	7%	-1	-27%	3%	0%
Cc1ccc2c(c1)C(=O)C(=O)N2CCCOc1ccccc1	4%	18µM*	0	-38%	1µM*	2.1µM*
CCOC(=O)Oc1c(OC)cc(C(=O)O[C@@H]2C[C@@H]3CN4CCc5c([nH]c6cc(OC)ccc56)[C@H]4C[C@@H]3[C@H](C(=O)OC)[C@H]2OC)cc1OC	.	?	0	-72%	23µM*	13µM*
C[C@@H]1CN([C@H](C)CO)C(=O)c2cc(NC(=O)Nc3ccc(F)cc3)ccc2O[C@H]1CN(C)C(=O)Nc1ccc(C(F)(F)F)cc1	2%	?	-72*	-16%	16µM*	21µM*
O=C(CN1CCN(C(=O)C2CCCO2)CC1)Nc1ccc(F)cc1 (stereo unspecified)	3%	12%	0	-14%	12%	4%
CN(C)CCN(C)Cc1c2ccccc2c(CN(C)CCN(C)C)c2ccccc12	.	3%	-84*	-22%	18µM*	18µM*
Cc1cc(C)n(CC(=O)N2CCC(n3c(C(C)C)nc4cccnc43)CC2)n1	.	.	.	.	14%[9.04 µM]	-10%
Clc1ccccc1/C=C/c1ccnc2ccccc12	3%	?	-10	-21%	?	?
COc1ccc(NC(=O)C2Cc3c(-c4ccc(NC(C)=O)cc4)ccnc3O2)cc1 (stereo unspecified)	.	24%	-25	-7%	?	16µM*
Cc1occc1C(=O)N/N=C/c1cccc2ccccc12	-4%[0.0935 µM]	36%	6	2%	?	?
COc1ccc(CCNC(=O)c2ccc(Br)cc2)cc1	.	2%	10	-3%	-11%	-21%
COc1ccccc1N(CC(=O)NCCSCc1ccccc1)S(=O)(=O)c1ccc(C)cc1	.	?	-19	6%	9.2µM*	12µM*
O=C(CCNS(=O)(=O)c1cccs1)N1CCN(c2cccc(Cl)c2)CC1	-8%	19%	-12	3%	?	?
CN1CCC(N(C)C(=S)NC(=O)c2cc(-c3cccc(Br)c3)nc3ccccc23)CC1	0%	2%	25	-16%	?	18µM*
O=C(Nc1ccc(NC(=O)c2cc([N+](=O)[O-])ccc2N2CCOCC2)cc1)c1cccs1	-3%	1%	?	-11%	?	?
COC(=O)[C@@H]1C[C@@]2(O)[C@@H](O)[C@@H](O)[C@@H](O)C[C@H]2N1Cc1ccc(-c2ccccc2)cc1	7%	?	.	-81%	?	-19%
CC1CN(C2CCCCC2)C(=S)N(c2ccccc2)C1=O (stereo unspecified)	.	0%	2	0%	-6%	-7%
COc1cc(=O)n2c(c1C(=O)N(C)Cc1nonc1C)CCN(Cc1cc(F)ccc1F)CC2	.	.	.	.	2%[9.04 µM]	-10%
Cc1c2cnn(CC(=O)N3CCN(c4ncccn4)CC3)c(=O)c2c(C)n1Cc1ccc(F)cc1	3%	.	.	.	.	.
COc1cc2c(NC3CCN(C)CC3)nc(N3CCCN(C)CC3)nc2cc1OCCOCCN(C)C	.	19%	.	27%	?	-29%
Cc1ccc(CN2CCCn3nc(C(=O)NCCc4ccccc4Cl)cc3C2=O)cc1	1%	-6%	.	-23%	21µM*	16µM*
CC(C)c1ccc(NC(=O)c2cc(S(=O)(=O)NCC3COc4ccccc4O3)ccc2F)cc1 (stereo unspecified)	3%	?	-69*	-81%	23µM*	18µM*
O=C(Cc1ccccc1)N1CCCC(c2nc(-c3cccs3)no2)C1 (stereo unspecified)	-3%	25%	7	-12%	-25%	-10%
